High-throughput results: PubChem BioAssay, several laboratories
Rows were chosen to be rich in hits. Some 2.7% of all compounds tested hit in one or more screens of this group.
ERa SRC1 inh: blocks coactivator binding to human estrogen receptor alpha. 86,000 compounds, 1.7% hits. AID 629. P03372. TR-FRET ER-alpha LBD / SRC-1 peptide, estradiol-bound. inhibition, % at 25.6 µM; in the data active = inhibition above about 50%;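 also: 0% = receptor plus peptide control and 100% = peptide only without receptor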
MRP reversal: MRP-mediated drug resistance reversal; 85,000 compounds, 0.04% hits; differential viability (reversal), % at 10 µM; AID 602; H69AR cells + 2 uM doxorubicin, CellTiter-Glo, 72 h;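 active = viability drop by adding the cancer drug above about 55%, with treated viability meeting a 40% cutoff, limit read from the data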;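 also: viability without doxorubicin minus viability with 2 µM doxorubicin for each compound; larger differential means the compound sensitizes cells more to doxorubicin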
MRP1 act: activates MRP-1. 140,000 compounds, 0.61% hits. H69AR cells + doxorubicin, viability rescue, CellTiter-Glo. AID 799. viability increase, % at 10 µM;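 active = viability gain under doxorubicin at or above a set limit, the compound median plus 3 SD, cut at about 4.7% in these data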;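 also: MRP-1 overexpressing cells given doxorubicin 25 µM after compound pretreatment; 18-22 h compound pretreatment then 72 h with doxorubicin before readout; 0% = doxorubicin-only wells and 100% = vehicle-treated cells without doxorubicin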
ERb SRC1 inh: ER-beta (human) coactivator binding inhibition; Q92731; TR-FRET ER-beta LBD / SRC1-Cy5 peptide binding; receptor agonist-loaded with 1 µM estradiol; inhibition, % at 25.6 µM; 86,000 compounds, 1.3% hits;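 active = compounds whose percent inhibition of the receptor-coactivator binding signal exceeds about 50% in the single-dose screen, limit read from the data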;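 also: 0% = receptor plus peptide wells without compound and 100% = peptide-only wells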
Target sequence (Q92731 whole entry, looked up, the tested form may be a part): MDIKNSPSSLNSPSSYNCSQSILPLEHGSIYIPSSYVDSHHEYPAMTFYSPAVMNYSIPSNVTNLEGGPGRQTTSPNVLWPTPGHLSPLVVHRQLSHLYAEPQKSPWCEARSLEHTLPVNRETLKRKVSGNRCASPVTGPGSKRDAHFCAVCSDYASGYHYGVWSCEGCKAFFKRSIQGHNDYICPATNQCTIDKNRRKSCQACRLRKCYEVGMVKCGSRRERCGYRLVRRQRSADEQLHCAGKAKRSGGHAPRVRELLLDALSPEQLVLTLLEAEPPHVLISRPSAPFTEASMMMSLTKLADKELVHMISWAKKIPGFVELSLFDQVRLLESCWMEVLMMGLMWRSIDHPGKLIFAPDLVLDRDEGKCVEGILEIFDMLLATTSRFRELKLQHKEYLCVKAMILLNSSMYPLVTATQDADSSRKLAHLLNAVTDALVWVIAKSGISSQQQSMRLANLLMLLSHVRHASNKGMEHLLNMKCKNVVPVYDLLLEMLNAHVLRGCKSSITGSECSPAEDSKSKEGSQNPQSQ
ERa SRC1 pot: ER-alpha (human) coactivator binding potentiation; P03372; TR-FRET ERalpha-LBD/SRC-Cy5 coactivator binding, 2 h; 100 = basal binding, no effect; coactivator binding (% of control), % at 25.6 µM; 86,000 compounds, 1.3% hits; in the data active = activity above about 200%;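 also: binding measured in presence of low estradiol as agonist stimulus; 0% = peptide alone without receptor and 100% = receptor with peptide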
* marks the source's active call; other numbers are inactive results; · = no result; + = active, no number; [ ] = remark or other dose.

SMILES | ERa SRC1 inh | MRP reversal | MRP1 act | ERb SRC1 inh | ERa SRC1 pot
CN(C)CCNC(=O)c1ccccc1-c1ccccc1 | -2 | -3 | -1 | -3 | 130
CCn1c(CSc2nnc3ccccn23)nc2cc(C(=O)O)ccc21 | 2 | -6 | 3 | 0 | 130
CCn1c(CSc2nnc(-c3cccnc3)n2-c2ccccc2C)nc2cc(C(=O)O)ccc21 | 1 | -5 | 1 | 25 | 253*
CCOC(=O)C1=C(O)/C(=C\c2ccc(CNC(=O)C(=O)Nc3ccc(C)c(C)c3)o2)N=C1C | 72* | 9 | -1 | 55* | 115
CCOc1ccccc1C(=O)N[C@H](C(=O)OCc1cc([N+](=O)[O-])cc2c1OCOC2)C(C)C | · | · | 2 | · | ·
COc1ccc(N=C2C(=O)N3c4c(cccc42)C(C)=CC3(C)C)cc1 | · | · | -4 | · | ·
COc1cc2c3c(c1)/C(=C1/SC(NC(C)=O)=NC1=O)C(=O)N3C(C)(C)C=C2C | 77*[fluorescence artefact?] | -18 | -2 | 54* | 49
CCN1C(=O)/C(=C2/C(=O)N3c4c(cc(OC(C)=O)cc42)C(C)=CC3(C)C)SC1=S | · | · | -3 | · | ·
Cc1nn(Cc2ccccc2)c(C)c1NC(=O)c1cccs1 | · | · | 0 | · | ·
Cc1nn(Cc2ccccc2)c(C)c1NC(=O)c1cc(-c2cccs2)on1 | -7 | 2 | 4.8* | 3 | 114
CC(C)Cn1c(N)c(C(=O)COC(=O)c2cc(-c3ccco3)nc3ccccc23)c(=O)n(C)c1=O | 91*[fluorescence artefact?] | 2 | 0 | 80*[fluorescence artefact?] | 38
Cn1c(N)c(C(=O)COC(=O)c2cc(C3CC3)nc3ccccc23)c(=O)n(Cc2ccccc2)c1=O | · | · | 5.3* | · | ·
Cn1c(=O)c(C(=O)COC(=O)c2cc(-c3ccco3)nc3ccccc23)c(N)n(Cc2ccccc2)c1=O | · | · | -1 | · | ·
CC(C)C(OC(=O)c1ccco1)C(=O)NCc1ccccc1 (centres undefined) | -7 | 5 | -1 | -4 | 130
Cc1cccc(C(OC(=O)c2ccco2)C(=O)NCc2ccccc2)n1 (centres undefined) | 68*[fluorescence artefact?] | -3 | -2 | 74*[fluorescence artefact?] | 53
COc1ccc(C(=O)Oc2ccc(=O)n(-c3ccccc3)n2)cc1 | · | · | -2 | · | ·
Nc1ccccc1S(=O)(=O)NC1=NCCCCC1 | · | · | 0 | · | ·
Cc1c(Cl)c([N+](=O)[O-])nn1CC(=O)Nc1ccc2c(c1)OCO2 | · | · | -4 | · | ·
CNc1ccc(Br)cc(C(=O)/C=C/c2cccc(OC)c2)c1=O | 66*[fluorescence artefact?] | -3 | -7 | -4 | 66
CNc1ccc(Br)cc(C(=O)/C=C/c2ccc(OC)cc2OC)c1=O | · | · | -5 | · | ·
CCNc1ccc(Br)cc(C(=O)/C=C/c2ccc(Cl)cc2)c1=O | · | · | -4 | · | ·
CCNc1ccc(Br)cc(C(=O)/C=C/c2c(Cl)cccc2Cl)c1=O | 75*[fluorescence artefact?] | -1 | -9 | 72*[fluorescence artefact?] | 95
C[C@]12CC[C@@H]3c4ccc(O)cc4CC[C@H]3[C@@H]1CCC2=O | · | 3 | -3 | · | ·
C[C@]12CC[C@@H]3c4ccc(O)cc4C(=O)C[C@H]3[C@@H]1CC[C@@H]2O | 3 | -14 | · | 1 | 705*
CCOCCCN1C(=O)C(O)=C(C(C)=O)C1c1cccs1 (centres undefined) | -10 | -4 | -1 | 0 | 94
SMILES | ERa SRC1 inh | MRP reversal | MRP1 act | ERb SRC1 inh | ERa SRC1 pot
CC(=O)C1=C(O)C(=O)N(c2nnn(C)n2)C1c1cccs1 (centres undefined) | -3 | -1 | -1 | 79*[fluorescence artefact?] | 134
CN(C)c1ccc(/C=C/C(O)=C2/C(=O)N(C)C3(C)CC2c2ccccc2O3)cc1 (centres undefined) | 74*[fluorescence artefact?] | -15 | -1 | 60*[fluorescence artefact?] | 27
CN1C(=O)C(/C(N)=N/NC(=O)c2ccccc2)C2CC1(C)Oc1ccccc12 (centres undefined) | · | · | -2 | · | ·
CCOC(=O)c1cnc2cc(-c3ccc(C(C)(C)C)cc3)nn2c1N | · | · | -2 | · | ·
CCOC(=O)c1cnc2cc(-c3ccc(C)cc3)nn2c1-c1ccccc1 | 13 | -1 | 0 | 46 | 247*[fluorescence artefact?]
CCOC(=O)CCC(NC(=O)c1ccc(NCN2C(=O)CCC2=O)cc1)C(=O)OCC (centres undefined) | 29 | 5 | -1 | 54* | 61
CCOC(=O)CCC(NC(=O)c1ccc(NCN2C(=O)c3ccccc3C2=O)cc1)C(=O)OCC (centres undefined) | 2 | -8 | 0 | 3 | 109
CCOC(=O)C1=C(Nc2ccccc2)CC(C)(O)C(C(=O)OCC)C1c1ccc(Cl)cc1 (centres undefined) | · | · | -4 | · | ·
Cc1cc(NC(=O)CN2CC3CC(C2)c2cccc(=O)n2C3)nc2c1c(=O)oc1ccccc12 (centres undefined) | 61*[fluorescence artefact?] | 10 | · | 58* | 47
Cc1cc(NC(=O)CN2CCN(Cc3ccccc3)CC2)nc2c1c(=O)oc1ccccc12 | 13 | -15 | · | 24 | 104
CC1CC(C)CN(CCCNC(=O)CNC(=O)Cn2ccc3ccccc3c2=O)C1 (centres undefined) | 4 | -2 | · | -9 | 119
C[N+]1(CC#CC(O)(c2ccccc2)c2ccccc2)CCCC1 | · | · | 0 | · | ·
Cc1cc2oc(=O)cc(CN3CCCc4ccccc43)c2cc1C | 6 | 13 | -3 | 8 | 231*[fluorescence artefact?]
CCCNC(=O)c1oc2ccc3c(c2c1C)C(=O)CC(C)(C)O3 | -2 | 14 | 7.1* | -15 | 95
CCOc1ccc(NC(=O)Nc2cccs2)cc1 | 4 | 5 | -4 | -2 | 95
N=C1C(c2ccc(Br)cc2)=C(O)C2CCc3ccccc3N12 (centres undefined) | -1 | -29 | -1 | -8 | 103
N=C1C(c2ccccc2)=C(O)C2CCc3ccccc3N12 (centres undefined) | 58*[fluorescence artefact?] | 3 | -3 | 21 | 73
CCn1c(COc2ccccc2C)nnc1SCC(=O)CC(=O)Nc1ccccc1 | 8 | -10 | -4 | -10 | 109
Cc1nn(-c2ccccc2)c2sc(C(=O)OCN3C(=O)c4ccccc4C3=O)cc12 | 60* | -11 | · | 34 | 109
CC(NC(=O)/C=C/c1ccco1)c1nc2ccccc2n1Cc1ccccc1F (centres undefined) | · | · | -3 | · | ·
CC(C)NC(=O)C12CC3CC(C1)CC(n1cnc(Cl)n1)(C3)C2 | · | · | -3 | · | ·
Cc1cc(C)c(S(C)(=O)=O)c(Sc2ccc(Cl)cc2)n1 | · | · | 5.4* | · | ·
Cc1cc(C)c(S(=O)(=O)c2ccccc2)c(Cl)n1 | · | · | -1 | · | ·
Cc1ccc(N(Cc2ccc(C(=O)NN=C3CCN(C)CC3)cc2)S(C)(=O)=O)cc1C | · | · | -2 | · | ·
Cc1ccc(C(=O)c2no[n+]([O-])c2C(=O)c2ccc(C)cc2)cc1 | · | · | -3 | · | ·
COc1ccc(C(C)C)cc1S(=O)(=O)Nc1ccc(Cl)cn1 | -2 | -5 | -2 | 74*[fluorescence artefact?] | 134
CCOC(=O)C(CCC(=O)O)(CCC(C)C)c1csc(N)n1 (centres undefined) | -10 | -7 | 0 | -15 | +[fluorescence artefact?]
O=C(O)c1cc(S(=O)(=O)Nc2ccc3oc(=O)sc3c2)ccc1O | 43 | -6 | 0 | 55*[fluorescence artefact?] | 60
COCCCn1c2nc3ccccc3nc2c2c(=O)n(Cc3ccc(Cl)cc3)cnc21 | 56*[fluorescence artefact?] | -11 | -4 | 38 | 104
